Sampled rows, rich in hits. Any-hit rate of the full collection: about 3.9%.
UBC9 SUMO inh – SUMOylation inhibition | HTRF SUMOylation assay, SAE1/SAE2 + UBC9, in vitro | actives 0.36% (n = 290,000) | AID 2006 | P63279 | inhibition, % at 35 µM; in the data active = inhibition above about 50%, passing the limit was not always enough
H9c2 protect – protects H9c2 cardiomyocytes from peroxide injury. H2O2 injury protection, ATPLite, 2 h. protection from H2O2 cell death, % at 20 µM. actives 0.63% (n = 360,000);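 active = compounds giving at least 50% protection of heart cells from peroxide-induced death in the single-dose screen, raw or plate-pattern-corrected value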
NTR1 agonist – agonists of human neurotensin receptor NTR1; P30989; NTR1-U2OS beta-arrestin-GFP spot imaging, agonist mode; activation, % at 20 µM; actives 0.17% (n = 330,000); AID 493036;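 active = activation at or above 40% of the spot to cytoplasm intensity ratio, with at least 20 cells analyzed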
Target sequence (P30989 whole entry, looked up): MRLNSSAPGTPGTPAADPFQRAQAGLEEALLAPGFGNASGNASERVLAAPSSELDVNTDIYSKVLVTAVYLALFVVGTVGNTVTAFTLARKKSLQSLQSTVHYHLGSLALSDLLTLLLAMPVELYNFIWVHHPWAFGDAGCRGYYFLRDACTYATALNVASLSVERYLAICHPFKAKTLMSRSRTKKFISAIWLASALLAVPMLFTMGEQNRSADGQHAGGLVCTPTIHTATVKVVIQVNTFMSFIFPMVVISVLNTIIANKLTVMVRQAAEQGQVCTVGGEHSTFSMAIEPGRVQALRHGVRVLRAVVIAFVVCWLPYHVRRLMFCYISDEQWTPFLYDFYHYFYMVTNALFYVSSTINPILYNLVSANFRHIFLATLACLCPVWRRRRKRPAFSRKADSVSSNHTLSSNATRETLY
ALR inh – human ALR oxidase inhibition via reduced H2O2. AID 485317. purified ALR, DTT oxidation, H2O2 HRP-luminol luminescence. inhibition, % (test concentration not listed). actives 3.8% (n = 290,000);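 active = mean replicate inhibition above about 79%, with every replicate also reaching it, limit read from the data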
Hits are given with their value; i = inactive; nt = not tested or not shown.

SMILES	UBC9 SUMO inh	H9c2 protect	NTR1 agonist	ALR inh
O=C(CCS(=O)(=O)c1ccc(F)cc1)Nc1ccc(N2CCN(Cc3ccccc3)CC2)cc1	nt	i	i	i
CC(NC(=O)Cn1nc(C(=O)O)c2ccccc2c1=O)c1ccccc1 (configuration not stated)	i	80.8	i	i
COc1ccc(CCNC(=O)c2cc(-c3ccccc3)on2)cc1OC	i	i	i	i
CC[C@]12C(=O)N(C)C[C@H]([C@@H]3C(=O)N(C)C(=O)[C@@H]31)N2C(=O)c1ccc(C(F)(F)F)cc1	nt	i	i	i
O=C(NC(=S)NCc1ccccc1)c1cccs1	i	i	i	i
O=C(CN1CCN(c2ccccc2O)CC1)NCCCc1ccccc1	i	i	i	98.8
Cc1csc(NC(=O)CSc2nccn2C)n1	i	i	i	95.9
COc1ccc(/C(C)=N/NC(=O)CNC(=O)c2cccnc2)cc1	i	i	i	i
CC(c1ccc(F)cc1)n1c(-c2cccs2)n[nH]c1=S (configuration not stated)	i	i	i	92.7
COc1ccc(NC(=O)CN(C)C(=O)CSc2nc3ccccc3s2)cc1	nt	i	i	97.9
COc1ccccc1NC(=O)CSC1=NC(=O)C(NC(C)=O)C(=O)N1 (configuration not stated)	i	i	i	nt
COc1ccccc1N1CCN(C2CCCN(C(=O)CCc3c(C)noc3C)C2)CC1 (configuration not stated)	i	i	i	93.8
COc1ccc(-c2n[nH]c(=S)n2C2CCCCC2)cc1	i	i	i	88.7
COc1ccc2[nH]c(O)c(N=NC(=O)Cc3cccs3)c2c1	i	i	i	nt
CCCC(=O)Nc1cc(S(=O)(=O)N(CC)CC)ccc1Cl	i	i	i	98.0
Cc1cccc(Nc2nc(-c3ccccn3)cs2)n1	i	i	i	89
Cc1nn(-c2ccccc2)c(N2CCCC2)c1/C=N/NC(=O)c1cc(-c2ccccc2)nc2ccccc12	i	i	i	nt
CCOC(=O)c1c(-c2ccccc2)oc2ccc(OC(C)C(=O)O)cc12 (configuration not stated)	55	i	i	nt
Cc1cc(-c2ccc(Cl)cc2Cl)c(C#N)c(=O)[nH]1	i	i	i	i
COc1ccc(-c2n[nH]c(=S)n2Cc2ccco2)cc1	i	i	i	97.3
COc1cc(/C=N/NC(=O)CCN2CCN(Cc3ccccc3)CC2)cc(OC)c1OC	i	i	i	nt
CC(C)c1ccc(NC2CCCN(C(=O)CN3CCCC3=O)C2)cc1 (configuration not stated)	i	i	i	82
Cc1nnc2ccc(N3CCN(C(=O)c4ccccc4)CC3)nn12	i	i	i	i
CC(=O)Nc1cccc(N2C(=O)CCC2=O)c1	i	i	i	i
O=C(O)C[C@H]1c2cc(F)ccc2S(=O)(=O)N1C1CCN(Cc2ccccc2)CC1	nt	i	i	i
SMILES	UBC9 SUMO inh	H9c2 protect	NTR1 agonist	ALR inh
O=C1CCCCN1CCC(=O)N1CCCC(Nc2ccccc2)C1 (configuration not stated)	i	i	i	i
CCNC(=S)N(Cc1c(C)noc1C)c1ccccc1	i	i	i	i
COC1=C(C)C(O)=C(C(=O)/C=C/c2ccccc2)C(=O)C1(C)C	i	i	i	97.5
Cc1nc(-c2ccccc2)sc1-c1nc(-c2cccs2)ncc1S(=O)(=O)c1ccccc1	i	nt	nt	nt
CCOC(=O)c1c(Cc2ccccc2)c[nH]c1C	i	i	i	95
O=C(NNc1cc(N2CCOCC2)nc(N2CCOCC2)n1)c1ccc(Cl)cc1Cl	86	i	i	i
Cc1ccc2cc(CN(CC3CCCO3)S(=O)(=O)c3c(C)ccc4nsnc34)c(=O)[nH]c2c1 (configuration not stated)	i	i	i	i
Cc1ccc(NC(=S)NCCc2c[nH]c3ccccc23)c(C)c1	i	i	i	i
O=C1CCC(C(=O)Nc2ccccc2N2CCCC2)=NN1	nt	i	i	84.7
O=C(NCc1ccccc1)c1cnsn1	i	i	i	i
COc1ccc(C(=O)/C=C/Nc2ccc(S(=O)(=O)Nc3onc(C)c3C)cc2)cc1	i	i	i	97.3
CCOC(=O)C1=C(COC(=O)c2ccc([N+](=O)[O-])o2)NC(=O)NC1C (configuration not stated)	nt	60.7	i	i
CCOC(=O)c1ccc(S(=O)(=O)NCCN(CC)CC)cc1	i	i	i	i
Nc1c(-c2ccc(Cl)cc2)cnn1-c1cccc([N+](=O)[O-])c1	i	i	i	i
CSc1ccc(CN(C)C(=O)c2ccc(S(=O)(=O)Nc3ccccc3)cc2)cc1	nt	i	i	i

Assay outcomes from PubChem BioAssay.
